Experiments:
Test in all cases: PBM binding z-score (relative to random genomic background probes); higher = stronger binding; sequences stand for … in GC…GCGATTGACAGCGTAGAATGAAGG
[1] = tested on: RARb homodimer (NR concentration 270 nM)
Method in brief: (§1)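 Scanned fluorescence from custom Agilent 4×180K protein-binding microarrays was regression-normalized. Binding z-scores use random background probes as reference. Ligand-free nuclear receptor dimers were incubated on the arrays for 1 h and detected with antibodies against each partner (one per run).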

[2] = tested on: RARg:RXRa (NR concentration 270 nM, RXRa partner concentration 90 nM)
Method in brief: as §1

[3] = tested on: RARg homodimer (NR concentration 270 nM)
Method in brief: as §1

[4] = tested on: RXRa DBDmut IVT, anti-RXR (DBD mutation: RXRa K156A/R161A, NR concentration 90 nM)
Method in brief: as §1

[5] = tested on: RXRa homodimer (NR concentration 180 nM)
Method in brief: as §1

[6] = tested on: THRa:RXRa (NR concentration 90 nM, RXRa partner concentration 90 nM)
Method in brief: as §1

[7] = tested on: THRa homodimer (NR concentration 90 nM)
Method in brief: as §1

[8] = tested on: VDR homodimer (NR concentration 270 nM)
Method in brief: as §1

| Sequence | PBM binding z-score [1] | PBM binding z-score [2] | PBM binding z-score [3] | PBM binding z-score [4] | PBM binding z-score [5] | PBM binding z-score [6] | PBM binding z-score [7] | PBM binding z-score [8] |
| --- | --- | --- | --- | --- | --- | --- | --- | --- |
| CGAACTAGGTCAGCCAGGACAGTGAATACATTGA | 2.65 | 3.04 | 4.54 | 1.2 | 1.54 | 3.12 | 1.45 | 0.353 |
| TCTTATAGGTAAAAGGTGAAAGTCGGTGTGGTAA | 1.91 | 2.24 | 0.977 | 1.69 | 3.2 | 1.8 | 0.525 | 0.326 |
| TCGAGTAGCTTAGTCGGGGCATTCAGCCAACATA | -0.405 | -0.536 | -1.05 | -0.135 | -0.559 | -0.289 | -0.688 | -0.534 |
| ATCGAAAGGACGAAGGTGAGTATACCCACCCGAA | 0.646 | 1.11 | 1.26 | -0.397 | 0.555 | 0.23 | -0.316 | -0.271 |
| TCGAGTAGGTTAGGGGCATGCAGAATGGCGTCGA | 1.07 | 0.351 | 0.462 | 0.22 | 0.663 | 0.973 | 0.12 | 0.0612 |
| GCAGACAGGTGAAACGCACGTAACTCAGGGTGGC | -0.115 | 0.327 | 0.0511 | -0.335 | 0.528 | -0.124 | -0.367 | -0.768 |
| CGAACGAGGACATGAGTTGATAGCAAATGCCGAT | 0.159 | 0.527 | 1.16 | 1.52 | 0.107 | 2.23 | 1.28 | 0.998 |
| CGTCCACGGTCAAAGGTCAGTGAAGAGATGACGG | 4.48 | 6.76 | 6.04 | 0.983 | 7.05 | 3.11 | 0.0529 | 0.561 |
| AGAACGAGGGCACTCTGAGTTGATAGCAGAGTAG | 0.374 | 1.4 | 1.55 | 2.21 | 0.823 | 1.29 | -0.153 | 1.73 |
| TCTTGTAGATCAAGCACGTTAAGAAAGCCTGAGT | -0.605 | -0.0676 | -0.183 | 0.721 | 0.234 | -0.341 | -0.599 | -0.125 |
| TCGGCTAGGTCAACGATGGTCAGCTAATCTGCTA | 3.12 | 4.15 | 5.22 | 0.991 | 2.56 | 2.96 | 0.739 | 0.189 |
| GGAACGTGGGCAAAGTTGATAGCATCTGTCGACG | -0.345 | -0.158 | -0.178 | -0.177 | -0.03 | -0.579 | -0.838 | -0.389 |
| ATACCAAGGTGATCGTGAGGTCGTTGAAACTAAC | 2.04 | 2.53 | 1.34 | 0.72 | 1.98 | 3.84 | 3.02 | 3.25 |
| ATATGTAGGTTATCGGGACATTCAGTTTGCGCAT | 1.09 | 0.79 | 1.16 | 0.776 | 1.03 | 1.72 | 1.55 | 1.48 |
| CCTGCTAGGTCATGGTCAGCTATTCTACAGTATG | 3.14 | 3.88 | 4.48 | 2.05 | 2.65 | 2.93 | 1.28 | 0.248 |
| TCTATTAGTTTATTAGGGCAACCGAAACAGCGGA | 1.56 | 1.15 | 1.09 | 1.92 | 0.82 | 1.54 | 1.62 | 1.29 |
| CAAACTAGGTCTAAGGTCAAAGTCGAGCCAACCA | 4.24 | 4.86 | 4.08 | 2.51 | 5.24 | 4.1 | 4.5 | 3.63 |
| ATACCAAGGTGATCGTGAGGTCGTTCATACTAAC | 1.73 | 2.21 | 0.992 | 0.992 | 1.58 | 3.38 | 2.71 | 3.68 |
| ACTTACGGGTCAACGAGGTTATAGGACGCGTATA | 3.83 | 5.63 | 5.28 | 2.24 | 6.33 | 4.32 | 1.19 | 3.27 |
| CCTACTGGGCGAAAGGTCATTGATTCCAATGCTC | 4.3 | 5.19 | 4.82 | 1.01 | 5.76 | 2.95 | 0.374 | 2 |
| TCTCGGAGGACACGAAGGTAAGAGCTTTCCAGAG | 0.164 | 0.396 | 1.27 | 0.371 | -0.0884 | 1.18 | 0.0809 | -0.641 |
| GCGGCTGGGGCAAAGCAGGTTACCATAAGGTTGG | 1.19 | 0.368 | 0.921 | -0.596 | 0.116 | 3.18 | 0.108 | -0.402 |
| CTAGACAGGTGAGAAGGTAACTCAGCCTCGATTA | 0.253 | 0.538 | 0.499 | -0.295 | 0.228 | 0.0525 | -0.0949 | -0.377 |
| CCTGCTAGGTCAATGGTCAGATAAAGCAGCTCGC | 2.54 | 3.8 | 4.61 | 1.55 | 2.45 | 2.12 | 0.626 | 0.232 |
| AGTCAAAGTTCAGGACGAGGTAACCTAAAGCACG | 3.52 | 4.84 | 4.86 | 2.85 | 3.15 | 3.88 | 1.92 | 2.29 |
| ACTAGCATGCCAAGTTTGGGTCACTCAAACAAAG | 1.71 | 1.43 | 0.744 | -0.167 | 0.674 | 2.19 | 0.882 | 0.673 |
| TCTTGTGGATCAAAGGTTAAGAAAGCCGAAGCCT | 1.42 | 1.5 | 0.798 | 0.751 | 3.43 | 1.47 | -0.309 | -0.0408 |
| TCTTGTAGATCAAGAGAGGTTAAGAAAGTGCGCT | 0.846 | 0.415 | 0.178 | 0.14 | 1.21 | 2.27 | -0.932 | 0.194 |

Reference: the supplement of paper PMC6555819
